Screen size: about 290,000 compounds; about 1,000 (0.34%) were called active. No stated cut-off is given here; in the data, active means inhibition above about 50% (passing the limit was not always enough); inconclusive means no clear call, values can overlap the other calls. For the sample, actives were picked, then their nearest neighbours and some compounds at random.
Target: SUMO-conjugating enzyme UBC9 (Homo sapiens) (UniProt P63279)
Test: inhibitors of in vitro SUMOylation cascade, primary screen, biochemical, HTRF, uHTS (AID 2006)
Details: HTRF SUMOylation assay, SAE1/SAE2 + UBC9, in vitro, at 35 µM, stronger effect = higher value

Sequence of SUMO-conjugating enzyme UBC9 (Homo sapiens) (P63279 whole entry, looked up): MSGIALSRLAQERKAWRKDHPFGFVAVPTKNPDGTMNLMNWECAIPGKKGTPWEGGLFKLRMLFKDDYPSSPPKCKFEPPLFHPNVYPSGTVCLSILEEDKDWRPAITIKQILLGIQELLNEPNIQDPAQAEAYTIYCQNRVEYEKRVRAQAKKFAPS

Row | Structure (SMILES) | inhibition | inhibition (average of repeat tests) [%]
1 | Cc1[nH]c2c(C(=O)N3CCCC(CCC(=O)NCc4ccccc4F)C3)cccc2c1C (centres undefined) | -0.7% (inactive) | –
2 | COc1cc(/C(=C/c2ccccc2)c2ccccc2)c2c(c1)oc1ccccc12 | 12.7% (inactive) | –
3 | CC(C)(C)C(=O)Nc1ccc(-c2cn3cccnc3n2)cc1 | 37.2% (inactive) | –
4 | COc1ccc(-n2nc(C(=O)NCC(=O)N3CCC(C(N)=O)CC3)c3ccccc3c2=O)cc1OC | -4.6% (inactive) | –
5 | O=C(Nc1ccc(Br)cc1)c1cc(S(=O)(=O)Nc2ccccn2)ccc1Cl | 3.5% (inactive) | –
6 | Clc1ccccc1CSc1nnc(-c2ccco2)c(-c2ccco2)n1 | 35.9% (inactive) | –
7 | Nc1ccc2nc3c(=O)[nH]c(=S)[nH]c3nc2c1 | 93.4% (active) | –
8 | CC(C)(C)c1ccc(NC(=O)NCc2ccco2)cc1 | -11.5% (inactive) | –
9 | O=C(O)CCCn1cc(NC(=O)COc2cccc(Cl)c2)cn1 | 11.5% (inactive) | –
10 | CN(C(=O)COC(=O)c1nc(Cl)ccc1Cl)C1CCS(=O)(=O)C1 (centres undefined) | -3.6% (inactive) | –
11 | COCC(C)OC(=O)c1c(N)n(CCCN2CCOCC2)c2nc3ccccc3nc12 (centres undefined) | 48.2% (inactive) | –
12 | Cc1ccc(NS(=O)(=O)c2ccc3c(c2)n(C)c(=O)c(=O)n3C)c(C)c1 | 9% (inactive) | –
13 | O=C(CN1CCN(C(=S)NC2CCCC2)CC1)Nc1ccc(Oc2ccccc2)cc1 | -21.3% (inactive) | –
14 | COCCN(CCOC)S(=O)(=O)c1ccc(C(=O)Nc2nc3c(s2)CCc2ccccc2-3)cc1 | 67% (active) | 53
15 | Cc1ccc(N2NC(=O)/C(=C/C=C/c3ccco3)C2=O)cc1C | -18.1% (inactive) | –
16 | COc1ccc(OC)c(NC(=O)Cc2cccs2)c1 | 8% (inactive) | –
17 | Cc1ccc(-c2nc(SCC(=O)Nc3ccccc3OC(F)F)c3c(C)c(C(=O)O)sc3n2)cc1 | 77.1% (active) | –
18 | CCN(CC)CCCNC(=S)N(CCO)Cc1cc2cc3c(cc2[nH]c1=O)OCO3 | 18.4% (inactive) | –
19 | Cc1ccc(CNC(=O)Cc2cn(C)c3ccccc23)cc1 | -1.9% (inactive) | –
20 | COC(=O)CNC(=O)c1cc(-c2ccncc2)nc2ccccc12 | 0.8% (inactive) | –

Row | Structure (SMILES) | inhibition | inhibition (average of repeat tests) [%]
21 | O=[N+]([O-])c1cc(S(=O)(=O)Nc2cccc(Cl)c2)ccc1N=Nc1c(O)[nH]c2ccccc12 | 67.7% (active) | –
22 | O=C1CN(C(=O)c2cc(F)cc(F)c2)c2ccccc2N1 | 6.7% (inactive) | –
23 | Cc1ccc(NC(=O)C2CCCN2S(=O)(=O)c2cccc3cccnc23)c(C)c1 (centres undefined) | 4.8% (inactive) | –
24 | Cc1cccc(C(=O)Nc2ccc(Oc3cnccn3)cc2)c1 | 10.4% (inactive) | –
25 | Cc1ccc2nc(-c3ccncc3)cc(C(=O)Nc3ccncc3)c2c1 | -4.4% (inactive) | –
26 | O=c1oc2cc(O)ccc2cc1-c1ccc(F)cc1 | 50.3% (active) | 56
27 | C/C(=C/c1ccccc1)C(=O)N1CCN(c2ccccc2)CC1 | 16.7% (inactive) | –
28 | COCCNC(=O)Nc1ccc2nc(-c3ccco3)c(-c3ccco3)nc2c1 | 95.3% (active) | 62.6
29 | O=C(Nc1ccccc1Cl)/C(Cl)=C(\Cl)S(=O)c1ccccc1 (centres undefined) | 57% (active) | –
30 | CC1CCCCN1C(=O)CCS(=O)(=O)Cc1ccccc1 (centres undefined) | 18.6% (inactive) | –
31 | CN(C(=O)COC(=O)c1cc(-c2ccco2)nc2ccccc12)C1CCS(=O)(=O)C1 (centres undefined) | 51.3% (active) | –
32 | Cc1cc(C)c(S(=O)(=O)c2ccc(F)cc2C)c(=O)[nH]1 | 14.5% (inactive) | –
33 | Cc1ccc(/C=C/C(=O)Nc2cc(S(=O)(=O)N3CCCCCC3)ccc2OCC(F)(F)F)o1 | 25.6% (inactive) | –
34 | Oc1c(Cl)cc(Cl)c(Cl)c1Cc1c(O)c(Cl)cc(Cl)c1Cl | 71.9% (active) | –
35 | COC(=O)c1ccc(CNC(=O)c2ccc3oc(C(C)C)nc3c2)cc1 | 9.1% (inactive) | –
36 | O=C(NCc1ccccc1Cl)C1CCCN1S(=O)(=O)c1ccc(F)cc1 (centres undefined) | 9.8% (inactive) | –
37 | O=C(O)C1CCCCC1C(=O)N1CCN(S(=O)(=O)c2ccc(F)cc2)CC1 (centres undefined) | 9.5% (inactive) | –
38 | CCc1nn(CCCC(=O)NC(C)c2ccccc2)c(=O)c2cc3occc3n12 (centres undefined) | 10.2% (inactive) | –
39 | Oc1ccc(CNc2ccccc2O)cc1 | 2.9% (inactive) | –
40 | COc1cc(NC(=O)c2cncc(-c3ccc(C#N)cc3)c2)cc(C(=O)Nc2cccc(C(F)(F)F)c2)c1 | 71.3% (active) | 53.1

Row | Structure (SMILES) | inhibition | inhibition (average of repeat tests) [%]
41 | COc1ccc(-c2nn(-c3ccccc3)cc2/C=C2/SC(=S)N(CCCC(=O)O)C2=O)c(C)c1 | 44.1% (inactive) | –
42 | Cc1ccc(OCc2n[nH]c(=S)n2-c2ccc(C)cc2)cc1 | 3.7% (inactive) | –
43 | CCc1ccc(C(=O)NC(=S)Nc2ccccc2N2CCOCC2)cc1 | -0.7% (inactive) | –
44 | O=C(NCCCn1ccnc1)C1CCCN(S(=O)(=O)c2cc(Cl)ccc2Cl)C1 (centres undefined) | -5.4% (inactive) | –
45 | CCc1nccn1CCC(=O)N1CCCC(N2CCN(c3ccccc3F)CC2)C1 (centres undefined) | 4.2% (inactive) | –
46 | COc1ccc(N2CCN(C3CCCCC3NS(=O)(=O)c3ccccc3)CC2)cc1 (centres undefined) | -12.9% (inactive) | –
47 | CCOC(=O)c1ccc[n+](CC(=O)Nc2ccccc2OC(F)F)c1 | -3.9% (inactive) | –
48 | CC(=O)N1CCC(N(C(=O)Nc2ccc(Cl)cc2)C(C)C)CC1 | 13.1% (inactive) | –
49 | COc1ccc(NC(=O)CNC(=O)Cn2ccc3ccccc3c2=O)c(OC)c1 | 7.3% (inactive) | –
50 | Oc1ccc(C2Nc3cccc4cccc(c34)N2)cc1 | 31.7% (inactive) | –
51 | Cc1c(Cc2ccccc2)c(=O)oc2cc(OCC(N)=O)ccc12 | 3.3% (inactive) | –
52 | COc1ccc(CN2CC(C(=O)NCCc3ccc(Cl)cc3)CC2=O)cc1 (centres undefined) | 10.3% (inactive) | –
53 | CCC(=O)Nc1nnc(S(=O)(=O)N(CC(C)C)c2ccccc2)s1 | -0.8% (inactive) | –
54 | CC(C)CN(CC(C)C)C(=O)CN1c2cccc3cccc(c23)S1(=O)=O | 14.7% (inactive) | –
55 | CCCCN(C)CCCNC(=O)c1cc(-c2cccs2)nc2ccccc12 | 20.3% (inactive) | –
56 | CC1=C(C(=O)OC2CCCCC2)C(c2cccnc2)n2ncnc2N1 (centres undefined) | -7.1% (inactive) | –
57 | COc1ccc(CCNC(=O)CCCCCNC(=O)N2CCn3c2nc2ccccc23)cc1OC | 15.4% (inactive) | –
58 | CC(=O)N1c2ccc(S(=O)(=O)N3CCC(C(=O)NC4CCCC(C)C4C)CC3)cc2CC1C (centres undefined) | -4.4% (inactive) | –
59 | CC(NC(=O)Nc1cccc([N+](=O)[O-])c1)c1ccc2c(c1)OCO2 (centres undefined) | 3% (inactive) | –
60 | Nc1c(NCCc2ccccc2)c2ccccc2oc1=O | 6.6% (inactive) | –

Reference: PubChem BioAssay AID2006 (Sanford-Burnham Center for Chemical Genomics, 2009)
